Consider 85 compounds from PubChem BioAssay AID588405 (Sanford-Burnham Center for Chemical Genomics, 2011).

Several values for one entry are separate records, joined by “and”; a condition that tells them apart may be missing. Equal values may be shown once. The campaign covered roughly 360,000 compounds. About 6,200 (1.7%) were called active.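 Rule for the calls: active = inhibition of at least 50% at 20 µM; inactive = the rest.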 Only a selection was taken, and actives are over-represented in it overall. A structure can be active in one record and inactive in another.

The nature of the assay: Peg3 promoter-driven luciferase inhibitors, primary screen, cell-based, HeLa, luciferase luminescence (AID 588405). To be noted: HeLa PEG-Prom luciferase reporter, overnight, at 20 µM, stronger effect = higher value. On the technique in general: In a reporter assay the amount or activity of a reporter protein is the signal.
The term inhibition denotes the drop in the measured response relative to a control, in per cent. As for `CCc1nc2c(OCCc3cccc(OC)c3)cccn2c1N(C)C(=O)c1ccc(C)cc1`, the inhibition is 5.31% (inactive).

In the case of `Cc1cccc(CN2CCN(C3CN(Cc4ccccc4)S(=O)(=O)C3)CC2)c1` (stereo not given), the inhibition was 24.2% (inactive).

With `O=C(/C=C/[C@H]1O[C@@H](n2ccc(=O)[nH]c2=O)[C@H](O)[C@@H]1O)NCc1ccccn1`, the inhibition is 12.5% (inactive).

As for `CC1(C(=O)Nc2cccc3c2CCCC3)CCN1C(=O)CCc1ccc(Cl)cc1Cl` (stereo not given), the inhibition was 36.2% (inactive).

Turning to `CN(C(=O)CCN1C(=O)/C(=C/c2ccccc2F)SC1=S)C1CCS(=O)(=O)C1` (stereo not given), the inhibition was 6.96% (inactive).

`C/C(=N\NC(=O)c1ccccc1F)c1ccccn1`: the inhibition is -1.8% (inactive).

Regarding `O=C(NCc1cccc(C(F)(F)F)c1)c1ccc2sc(COCCO)nc2c1`, the inhibition is -51.8% (inactive).

As to `CCOC(=O)c1c(C)oc2cc(Sc3ccccc3)c(O)c(O)c12`, the inhibition is -89% (inactive).

Turning to `CCN1CCC(O)(/C=C/c2ccc(C)cc2)C(C(=O)/C=C/c2ccc(C)cc2)C1` (stereo not given), the inhibition was 97.7% (active).

Take `CC(C)NC(=O)C1(C)CCCCN1Cc1cccc(C(F)(F)F)c1` (stereo not given): the inhibition is -13.2% (inactive).

Consider `CC(=O)Nc1cnc(-c2ccc(O)cc2C)cn1`, for which the inhibition is -46.9% (inactive).

For the compound `CC(C)Cn1c(N)c(C(=O)COC(=O)C2CCCN2C(=O)c2cccs2)c(=O)n(C)c1=O` (stereo not given), the inhibition was 8.57% (inactive).

Consider `COc1ccc(CN2CCC(C)(Oc3cccc(F)c3)C2)c2ccccc12` (stereo not given), for which the inhibition is -19.4% (inactive).

Turning to `O=C(NCCCO)c1cc2c([nH]c3ccccc32)c(-c2ccc(F)cc2)n1`, the inhibition is 23.9% (inactive).

For the compound `Cc1cc(O)ccc1-c1cc(C(=O)NCc2cc(C(F)(F)F)cc(C(F)(F)F)c2)[nH]n1`, the inhibition was 5.2% (inactive).

As for `Cc1cccc(NC(=O)c2ccc([N+](=O)[O-])o2)c1`, the inhibition is 65.2% (active).

Turning to `COc1ccc(NC(=O)c2sc3nc(C)nc(N4CCN(c5ccccn5)CC4)c3c2C)c(OC)c1`, the inhibition was 30.7% (inactive).

In the case of `Cc1ccc(-c2ccc(/C=C(\C#N)C(N)=S)o2)c([N+](=O)[O-])c1`, the inhibition is -30.5% (inactive).

With `CC(=O)Nc1cc(-c2ccccc2N(C)C)cn2c(-c3ccc(F)c(Cl)c3)cnc12`, the inhibition was 32% (inactive).

As to `CN(C)CCNC(=O)c1cccc(-c2cnc3c(NC=O)cc(-c4cccc(C(F)(F)F)c4)cn23)c1`, the inhibition is 98.7% (active).

On to `COc1ccccc1N(C)S(=O)(=O)c1ccc(Cl)c(C(=O)N2CCC(C(N)=O)CC2)c1`, for which the inhibition was -7.62% (inactive).

`CSc1ccc(C(=O)C2CCCN(C(=O)c3ccc(C)nc3)C2)cc1` (stereo not given): the inhibition was 1.04% (inactive).

On to `Cc1cccc(C)c1-n1nnnc1C(CCc1ccccc1)N1CCN(C/C=C/c2ccccc2)CC1` (stereo not given), for which the inhibition was 4.21% (inactive).

Regarding `O=C(NCc1ccccc1)C(c1ccco1)N(C(=O)c1csnn1)c1ccccc1F` (stereo not given), the inhibition is 5.02% (inactive).

With `O=C(NCc1ccc(F)cc1)c1cc(C2CCCCN2C(=O)C2CCCCC2)on1` (stereo not given), the inhibition is 2.91% (inactive).

Take `CN(CC1CCCO1)S(=O)(=O)c1ccc(C(=O)Nc2ccc(F)cc2)cc1` (stereo not given): the inhibition is 21.5% (inactive).

For the compound `CCN(CC(=O)NC1CCS(=O)(=O)C1)c1nc(-c2cccnc2)nc2ccccc12` (stereo not given), the inhibition is -4.15% (inactive).

For the compound `O=C(NCCN1CCOCC1)c1ccc(/C=C2\Sc3ccccc3N(Cc3ccc(F)cc3)C2=O)cc1`, the inhibition was 66.6% (active).

On to `CC(NC(=S)Nc1ccccc1)C(c1cccs1)N1CCOCC1` (stereo not given), for which the inhibition is 14.7% (inactive).

Turning to `Cc1cc(C)cc(NS(=O)(=O)Cc2ccccc2)c1`, the inhibition was -13.5% (inactive).

Regarding `CC1(C(=O)NCc2ccc3c(c2)OCO3)CCN1C(=O)Cc1cccs1` (stereo not given), the inhibition was -1.89% (inactive).

On to `COC(=O)c1ccc2nc(-c3ccc(Cl)cc3)c(Cc3cccc(F)c3)n2c1`, for which the inhibition is -38.1% (inactive).

Regarding `COc1ccc(-c2ccc(OC(=O)NC3CCS(=O)(=O)C3)cc2)cc1` (stereo not given), the inhibition is -160% (inactive).

As to `CCNC(=S)NNC(=O)c1ccc2ncccc2c1`, the inhibition is -28.3% (inactive).

With `CCN(c1ccccc1)S(=O)(=O)c1cccc(C(=O)NCc2ccccc2CN2CCOCC2)c1`, the inhibition is -0.46% (inactive).

`CN(Cc1ccccc1)C(=O)c1cccc(C(=O)N(C)Cc2ccccc2)c1`: the inhibition was 8.74% (inactive).

Consider `O=C(Nc1ccccc1)C1CCN(C(=O)c2ccc(Br)cc2)CC1`, for which the inhibition is -7.9% (inactive).

Turning to `CCn1c(=O)c(=O)[nH]c2c(=O)oc3ccc(S(=O)(=O)Nc4ccc(OC)cc4)cc3c21`, the inhibition was -5.21% (inactive).

Consider `Cc1cccc(-c2nc3ccc(C(=O)NCCN4CCN(C)CC4)cc3nc2-c2cccc(C)c2)c1`, for which the inhibition was 103% (active).

On to `CSc1nnc(NC(=O)c2nc(S(=O)(=O)Cc3ccc(C)cc3)ncc2Cl)s1`, for which the inhibition is 103% (active).

As to `C[C@H]([C@@H](O)[C@@H](O)[C@@H](C)C(C)(C)C)[C@H]1CC[C@H]2C3CC[C@H]4C[C@H](OS(=O)(=O)O)[C@@H](OS(=O)(=O)O)C[C@]4(C)[C@H]3CC[C@]12C` (stereo not given in full), the inhibition is 6.06% (inactive).

`COc1ccc(Nc2nc(-c3cccnc3)nc3ccccc23)cn1`: the inhibition was 53.5% (active).

For the compound `CN(CCO)C(=O)c1nc[nH]c1C(=O)N(C)Cc1ccccc1`, the inhibition is -1.65% (inactive).

Take `Cc1ccccc1S(=O)(=O)NC(=O)C1(C)CCN1C(=O)C1(c2ccc(Cl)cc2)CC1` (stereo not given): the inhibition was 15.9% (inactive).

With `COc1ccc(OC)c(C(=O)NC(CC(N)=O)c2ccc(N3CCC(N4CCCCC4)CC3)c([N+](=O)[O-])c2)c1` (stereo not given), the inhibition is 0.66% (inactive).

For `CC(C)(C)c1nnc2sc(SCC(O)=C(C#N)c3nc4ccccc4[nH]3)nn2c1=O`, the inhibition was 20.3% (inactive).

For the compound `NC1=C([N+](=O)[O-])C(c2ccccc2)C2=C(CCCC2=O)O1` (stereo not given), the inhibition was 9.24% (inactive).

With `O=C(Nc1ccc(F)cc1)C1CCN(C(=O)c2ccc([N+](=O)[O-])cc2)CC1`, the inhibition was 17.8% (inactive).

Consider `COc1ccc(C(NC(=O)C2CCN(CCCc3ccccc3)CC2)c2cccs2)cc1` (stereo not given), for which the inhibition was 2.75% (inactive).

In the case of `O=C(Nc1ccccc1C(=O)NCC1CCCO1)c1ccccc1F` (stereo not given), the inhibition is 6% (inactive).

On to `COc1ccc(NC(=O)C2Cc3c(-c4ccc(Cl)cc4)ccnc3O2)cc1` (stereo not given), for which the inhibition is 22.6% (inactive).

Regarding `CC1CC(C)CN(CCOc2cccc3ccccc23)C1` (stereo not given), the inhibition was -6.14% (inactive).

In the case of `Nc1nc2c(ncn2[C@@H]2O[C@H](CNCc3ccc(OCCCN4CCOCC4)cc3)[C@@H](O)[C@H]2O)c(=O)[nH]1`, the inhibition was -2.38% (inactive).

Take `COc1ccc(Cl)cc1C=CC=Nc1ccc(S(N)(=O)=O)cc1`: the inhibition is 7.02% (inactive).

As for `CCN(C(=O)COc1ccc(C(=O)c2ccccc2)cc1)c1ccccc1`, the inhibition was 2.39% (inactive).

For `Cn1cncc1C#Cc1c(-c2ccsc2)sc2ccccc12`, the inhibition was 44.3% (inactive).

On to `O=C(Nc1cccc(NC(=O)c2ccccc2[N+](=O)[O-])c1)c1ccccc1Cl`, for which the inhibition was -9.06% (inactive).

In the case of `C/C(=N/Nc1nc(-c2ccccc2)c(CC(=O)O)s1)c1ccccc1`, the inhibition is -245% (inactive).

As to `COc1ccc(-c2[nH]ncc2CN(C)Cc2cccnc2)c(F)c1`, the inhibition is 9.62% (inactive).

Turning to `Cc1nc2cc(S(=O)(=O)C(F)(F)F)ccc2s1`, the inhibition is 2.35% (inactive).

Turning to `COC(=O)c1c(C)[nH]c(C(=O)/C=C/c2ccc(Cl)cc2)c1C`, the inhibition is -126% (inactive).

`COc1cc(NC(=O)c2cncc(-c3ccc(C#N)cc3)c2)cc(C(=O)Nc2cccc(C(F)(F)F)c2)c1`: the inhibition is 22% (inactive) and 56% (active).

On to `CCN1/C(=C\c2ccc3ccccc3[n+]2CC)Sc2cc(C)ccc21`, for which the inhibition is 95.8% (active).

Regarding `CCOCCC(=O)Nc1ccc2c(c1)c(=O)n(C)n2-c1ccc2ccccc2c1`, the inhibition is -14.8% (inactive).

On to `COc1ccc(Cl)cc1C=CC=NNC(=O)c1ccncc1`, for which the inhibition is 97% (active).

Regarding `C=CC[C@@H](CC(=O)N[C@@H](CO)Cc1ccccc1)C(=O)NCCOC(=O)[C@@H](CC=C)CC(=O)OC(C)(C)C`, the inhibition is 4.88% (inactive).

As for `Nc1nc2c(ncn2[C@@H]2O[C@H](CNS(=O)(=O)N3CCc4ccccc4C3)[C@@H](O)[C@H]2O)c(=O)[nH]1`, the inhibition was 5.67% (inactive).

Consider `COc1ccc(CC(=O)Nc2ccc(-c3nnc(-c4ccc(C)cc4)o3)cc2)cc1`, for which the inhibition was 51.2% (active).

As to `COc1ccccc1CCNC(=O)C1CCN(C(=O)/C=C/c2ccccc2)CC1`, the inhibition was -46.9% (inactive).

Take `Cn1c(=O)[nH]c(=O)c2c1nc(N1CCN(C(c3ccccc3)c3ccccc3)CC1)n2CCO`: the inhibition is 74.6% (active).

Regarding `CC(C)CCNC(=O)c1[nH]c(C(F)(F)F)nc1-c1ccccc1`, the inhibition was 11.4% (inactive).

As to `C/C(=N\Nc1nc(Nc2ccccc2)nc(N2CCOCC2)n1)c1cccs1`, the inhibition was 7.28% (inactive).

For `CC(C)CN(C(=O)COC(=O)c1ccc2ccccc2c1)c1c(N)n(Cc2ccccc2)c(=O)[nH]c1=O`, the inhibition was 86.1% (active).

For `COc1cc(CNc2ncnc3c2ncn3[C@H]2CN(Cc3cccs3)C[C@@H](CO)O2)cc(OC)c1OC`, the inhibition was 10.1% (inactive).

For the compound `CCCN1CCN(C(=O)Cn2ncc3ccccc32)CC1`, the inhibition was 6.83% (inactive).

On to `Cc1nc(Nc2ccc3c(c2)OCCO3)c2nnn(Cc3ccccc3Cl)c2n1`, for which the inhibition is 54.7% (active).

`COc1ccccc1Nc1ncnc2c1oc1ccccc12`: the inhibition was -388% (inactive).

Consider `CC(C)(C)CC(C)(C)NCC(O)COCCOc1ccc(Br)cc1` (stereo not given), for which the inhibition is 103% (active).

Turning to `CC1(C(=O)Nc2ccccc2Br)CCN1C(=O)CC1CC1` (stereo not given), the inhibition was 3.67% (inactive).

Turning to `CCN1CCN(CCNC(=O)c2ccc3c(c2)NC(=O)/C(=C\c2cccc(Cl)c2)S3)CC1`, the inhibition is 99.5% (active).

With `COc1ccc(-c2ccc(C(=O)NCCN3CCOCC3)c3occc23)c(C)c1`, the inhibition is -2.5% (inactive).

Take `COc1ccccc1NC(=O)CC(NCCN(C)C)C(=O)O` (stereo not given): the inhibition is 6.79% (inactive).

Regarding `COc1cccc(-c2cnc3c(NC(C)=O)cc(-c4cc(F)ccc4OC)cn23)c1`, the inhibition is 23.8% (inactive).

For the compound `O=[N+]([O-])c1ccc(CN2CC(N3CCC(c4ccccc4)CC3)CS2(=O)=O)cc1` (stereo not given), the inhibition was 10% (inactive).

In the case of `COC(=O)c1ccc2nc(-c3ccc(OC)c(OC)c3)c(Cc3ccccc3)n2c1`, the inhibition is -21.6% (inactive).
